In ChEMBL document CHEMBL1961873, “Compounds: GSK PKIS; Assays: Nanosyn kinase panel” (2012) one finds inhibition data, which are given here for seven molecules.

The target of experiment [1] is Tyrosine-protein kinase receptor UFO (Homo sapiens) (UniProt P30530). The settings on record: at 1 µM.
In experiment [2] the target is Tyrosine-protein kinase Blk (Homo sapiens) (UniProt P51451). The settings on record: at 0.1 µM.
The target is the same in experiment [3]. The settings on record: at 1 µM.
For experiment [4], the target named is T1, Cytoplasmic tyrosine-protein kinase BMX (Homo sapiens) (UniProt P51813).
T1 sequence (whole entry): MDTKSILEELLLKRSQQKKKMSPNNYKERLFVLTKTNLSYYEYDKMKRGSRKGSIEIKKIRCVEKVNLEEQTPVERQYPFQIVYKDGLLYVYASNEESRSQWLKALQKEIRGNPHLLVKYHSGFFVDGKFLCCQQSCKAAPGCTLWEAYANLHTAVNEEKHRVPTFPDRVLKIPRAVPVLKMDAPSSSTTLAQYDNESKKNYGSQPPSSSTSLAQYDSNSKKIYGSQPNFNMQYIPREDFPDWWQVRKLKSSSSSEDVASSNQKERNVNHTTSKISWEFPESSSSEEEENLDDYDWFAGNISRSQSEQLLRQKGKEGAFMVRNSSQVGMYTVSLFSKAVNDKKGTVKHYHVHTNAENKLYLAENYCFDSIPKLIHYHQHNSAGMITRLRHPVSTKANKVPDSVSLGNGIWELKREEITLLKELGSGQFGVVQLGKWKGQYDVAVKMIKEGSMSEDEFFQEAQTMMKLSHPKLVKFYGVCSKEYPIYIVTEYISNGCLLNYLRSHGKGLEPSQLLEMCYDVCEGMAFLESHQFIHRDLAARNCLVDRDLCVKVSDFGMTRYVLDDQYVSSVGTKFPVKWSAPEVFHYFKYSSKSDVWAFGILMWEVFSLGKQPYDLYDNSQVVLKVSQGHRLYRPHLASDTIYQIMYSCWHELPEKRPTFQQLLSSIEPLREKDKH
The settings on record: at 0.1 µM.

In experiment [5] the target is T1, Cytoplasmic tyrosine-protein kinase BMX (Homo sapiens). The settings on record: at 1 µM.
Experiment [6] has as its target Protein-tyrosine kinase 6 (Homo sapiens) (UniProt Q13882). Particulars: at 0.1 µM.
Experiment [7] shares this target. The settings on record: at 1 µM.
The target in experiment [8] is Tyrosine-protein kinase BTK (Homo sapiens) (UniProt Q06187). The settings on record: at 0.1 µM.
Chain of Tyrosine-protein kinase BTK (Homo sapiens) (Q06187 whole entry): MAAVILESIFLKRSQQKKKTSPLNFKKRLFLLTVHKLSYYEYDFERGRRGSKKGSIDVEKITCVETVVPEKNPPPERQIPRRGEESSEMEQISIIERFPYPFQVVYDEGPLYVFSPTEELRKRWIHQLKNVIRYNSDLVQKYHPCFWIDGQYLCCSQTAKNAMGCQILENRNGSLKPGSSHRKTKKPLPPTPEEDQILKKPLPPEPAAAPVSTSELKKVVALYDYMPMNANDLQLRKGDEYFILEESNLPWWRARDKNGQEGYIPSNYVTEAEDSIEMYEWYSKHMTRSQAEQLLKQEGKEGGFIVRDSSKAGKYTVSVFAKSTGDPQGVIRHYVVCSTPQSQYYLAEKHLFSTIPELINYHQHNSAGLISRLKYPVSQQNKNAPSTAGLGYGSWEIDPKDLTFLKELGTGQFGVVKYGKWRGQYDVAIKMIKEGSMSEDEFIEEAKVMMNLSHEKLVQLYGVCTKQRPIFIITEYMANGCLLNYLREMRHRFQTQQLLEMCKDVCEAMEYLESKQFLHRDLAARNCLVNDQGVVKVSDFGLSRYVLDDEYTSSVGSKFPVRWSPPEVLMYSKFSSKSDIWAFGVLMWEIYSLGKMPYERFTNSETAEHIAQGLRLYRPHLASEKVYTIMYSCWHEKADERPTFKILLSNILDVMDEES
Experiment [9] shares this target. The settings on record: at 1 µM.
For experiment [10], the target named is Tyrosine-protein kinase CSK (Homo sapiens) (UniProt P41240). Particulars: at 0.1 µM.
Chain of Tyrosine-protein kinase CSK (Homo sapiens) (P41240 2-450 limits assumed): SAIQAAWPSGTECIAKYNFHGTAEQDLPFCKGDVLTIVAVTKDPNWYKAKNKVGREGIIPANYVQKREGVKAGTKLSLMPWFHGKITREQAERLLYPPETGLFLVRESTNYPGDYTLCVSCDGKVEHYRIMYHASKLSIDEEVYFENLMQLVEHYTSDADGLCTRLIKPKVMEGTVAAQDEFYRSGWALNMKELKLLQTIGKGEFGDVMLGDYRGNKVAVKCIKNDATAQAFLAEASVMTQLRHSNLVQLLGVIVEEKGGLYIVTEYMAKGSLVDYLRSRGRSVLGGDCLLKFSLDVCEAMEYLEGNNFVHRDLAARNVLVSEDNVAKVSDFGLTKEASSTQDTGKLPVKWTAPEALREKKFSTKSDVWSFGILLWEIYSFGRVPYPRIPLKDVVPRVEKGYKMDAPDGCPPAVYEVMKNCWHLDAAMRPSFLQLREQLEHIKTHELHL
For experiment [11] the target is unchanged. Particulars: at 1 µM.
The target in experiment [12] is T2, Discoidin domain-containing receptor 2 (Homo sapiens) (UniProt Q16832).
T2 sequence (whole entry): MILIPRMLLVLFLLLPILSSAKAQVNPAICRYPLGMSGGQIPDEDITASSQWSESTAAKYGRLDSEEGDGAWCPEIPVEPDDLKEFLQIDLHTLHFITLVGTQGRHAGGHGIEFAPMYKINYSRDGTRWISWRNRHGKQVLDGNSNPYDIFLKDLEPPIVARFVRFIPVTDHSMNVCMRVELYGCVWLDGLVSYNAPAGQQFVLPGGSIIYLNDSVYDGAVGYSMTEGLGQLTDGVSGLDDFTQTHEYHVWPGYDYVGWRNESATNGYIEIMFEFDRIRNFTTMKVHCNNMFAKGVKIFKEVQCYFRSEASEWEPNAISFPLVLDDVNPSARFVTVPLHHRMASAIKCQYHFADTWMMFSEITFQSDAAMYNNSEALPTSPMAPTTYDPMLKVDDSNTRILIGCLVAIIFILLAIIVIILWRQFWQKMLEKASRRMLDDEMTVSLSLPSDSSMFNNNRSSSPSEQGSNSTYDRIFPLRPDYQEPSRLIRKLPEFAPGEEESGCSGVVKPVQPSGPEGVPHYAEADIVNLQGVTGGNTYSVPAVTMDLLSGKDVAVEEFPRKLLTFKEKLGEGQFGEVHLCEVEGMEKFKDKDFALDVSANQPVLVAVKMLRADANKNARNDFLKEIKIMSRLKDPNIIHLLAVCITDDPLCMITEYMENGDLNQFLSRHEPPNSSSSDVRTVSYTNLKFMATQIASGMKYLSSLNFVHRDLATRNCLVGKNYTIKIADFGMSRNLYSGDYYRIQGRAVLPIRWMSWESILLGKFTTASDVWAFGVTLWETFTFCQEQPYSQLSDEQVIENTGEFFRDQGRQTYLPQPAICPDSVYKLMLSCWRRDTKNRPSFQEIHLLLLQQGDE
Particulars: at 0.1 µM.

Experiment [13] has as its target T2, Discoidin domain-containing receptor 2 (Homo sapiens). The settings on record: at 1 µM.
Experiment [14] deals with Epidermal growth factor receptor (Homo sapiens) (UniProt P00533). Particulars: at 0.1 µM.
Chain of Epidermal growth factor receptor (Homo sapiens) (P00533 whole entry): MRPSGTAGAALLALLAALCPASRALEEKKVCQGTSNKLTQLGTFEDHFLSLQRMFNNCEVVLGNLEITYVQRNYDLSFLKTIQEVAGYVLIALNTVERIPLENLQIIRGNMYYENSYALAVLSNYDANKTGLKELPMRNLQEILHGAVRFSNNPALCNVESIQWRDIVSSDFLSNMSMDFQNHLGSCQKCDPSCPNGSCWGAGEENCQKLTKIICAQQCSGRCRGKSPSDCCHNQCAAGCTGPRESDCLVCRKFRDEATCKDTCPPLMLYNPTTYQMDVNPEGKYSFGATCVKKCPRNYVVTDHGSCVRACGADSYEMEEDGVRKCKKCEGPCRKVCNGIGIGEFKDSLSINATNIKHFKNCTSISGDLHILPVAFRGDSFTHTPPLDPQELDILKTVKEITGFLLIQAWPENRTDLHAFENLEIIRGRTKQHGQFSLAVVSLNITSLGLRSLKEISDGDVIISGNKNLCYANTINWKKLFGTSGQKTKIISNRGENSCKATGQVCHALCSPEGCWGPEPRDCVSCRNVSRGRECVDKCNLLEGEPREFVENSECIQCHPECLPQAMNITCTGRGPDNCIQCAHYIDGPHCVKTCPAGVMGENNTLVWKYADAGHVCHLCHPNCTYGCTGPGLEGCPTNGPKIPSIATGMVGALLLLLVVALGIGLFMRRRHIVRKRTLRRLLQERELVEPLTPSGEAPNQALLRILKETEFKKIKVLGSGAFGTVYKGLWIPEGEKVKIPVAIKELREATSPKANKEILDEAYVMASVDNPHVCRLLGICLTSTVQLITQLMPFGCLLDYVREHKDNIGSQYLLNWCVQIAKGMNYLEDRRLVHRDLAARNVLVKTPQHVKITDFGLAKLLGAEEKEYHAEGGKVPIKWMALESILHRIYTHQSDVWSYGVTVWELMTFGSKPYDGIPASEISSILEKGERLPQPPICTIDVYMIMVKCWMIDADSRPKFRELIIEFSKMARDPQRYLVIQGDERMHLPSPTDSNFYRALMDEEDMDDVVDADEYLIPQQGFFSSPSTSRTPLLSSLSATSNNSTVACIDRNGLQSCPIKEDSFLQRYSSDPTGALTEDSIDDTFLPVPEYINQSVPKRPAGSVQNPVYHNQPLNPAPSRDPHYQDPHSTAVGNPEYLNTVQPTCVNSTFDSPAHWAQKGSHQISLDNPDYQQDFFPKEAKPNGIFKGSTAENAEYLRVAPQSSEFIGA
For experiment [15] the target is unchanged. Particulars: at 1 µM.
The test system of experiment [16] is Epidermal growth factor receptor (Homo sapiens), P00533 [L858R]. Particulars: at 0.1 µM.
The test system is the same in experiment [17]. The settings on record: at 1 µM.
Experiment [18] relates to Epidermal growth factor receptor (Homo sapiens), P00533 [L861Q]. The settings on record: at 0.1 µM.
For experiment [19] the test system is unchanged. Particulars: at 1 µM.
Experiment [20] relates to Epidermal growth factor receptor (Homo sapiens), P00533 [T790M]. Particulars: at 0.1 µM.

Chain of Protein-tyrosine kinase 6 (Homo sapiens) (Q13882 whole entry, looked up): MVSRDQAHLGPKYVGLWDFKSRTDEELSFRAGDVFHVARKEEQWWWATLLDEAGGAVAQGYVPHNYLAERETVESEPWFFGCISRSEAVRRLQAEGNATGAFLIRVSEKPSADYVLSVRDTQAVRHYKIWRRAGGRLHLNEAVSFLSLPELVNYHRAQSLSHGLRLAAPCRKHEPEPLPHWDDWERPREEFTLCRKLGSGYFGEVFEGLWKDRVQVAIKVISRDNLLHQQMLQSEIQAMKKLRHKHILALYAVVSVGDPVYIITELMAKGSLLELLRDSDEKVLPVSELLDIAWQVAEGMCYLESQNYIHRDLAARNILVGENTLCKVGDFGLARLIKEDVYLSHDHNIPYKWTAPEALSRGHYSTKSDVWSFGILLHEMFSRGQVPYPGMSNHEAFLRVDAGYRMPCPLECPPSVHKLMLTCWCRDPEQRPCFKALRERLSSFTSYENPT
Chain of Tyrosine-protein kinase receptor UFO (Homo sapiens) (P30530 whole entry): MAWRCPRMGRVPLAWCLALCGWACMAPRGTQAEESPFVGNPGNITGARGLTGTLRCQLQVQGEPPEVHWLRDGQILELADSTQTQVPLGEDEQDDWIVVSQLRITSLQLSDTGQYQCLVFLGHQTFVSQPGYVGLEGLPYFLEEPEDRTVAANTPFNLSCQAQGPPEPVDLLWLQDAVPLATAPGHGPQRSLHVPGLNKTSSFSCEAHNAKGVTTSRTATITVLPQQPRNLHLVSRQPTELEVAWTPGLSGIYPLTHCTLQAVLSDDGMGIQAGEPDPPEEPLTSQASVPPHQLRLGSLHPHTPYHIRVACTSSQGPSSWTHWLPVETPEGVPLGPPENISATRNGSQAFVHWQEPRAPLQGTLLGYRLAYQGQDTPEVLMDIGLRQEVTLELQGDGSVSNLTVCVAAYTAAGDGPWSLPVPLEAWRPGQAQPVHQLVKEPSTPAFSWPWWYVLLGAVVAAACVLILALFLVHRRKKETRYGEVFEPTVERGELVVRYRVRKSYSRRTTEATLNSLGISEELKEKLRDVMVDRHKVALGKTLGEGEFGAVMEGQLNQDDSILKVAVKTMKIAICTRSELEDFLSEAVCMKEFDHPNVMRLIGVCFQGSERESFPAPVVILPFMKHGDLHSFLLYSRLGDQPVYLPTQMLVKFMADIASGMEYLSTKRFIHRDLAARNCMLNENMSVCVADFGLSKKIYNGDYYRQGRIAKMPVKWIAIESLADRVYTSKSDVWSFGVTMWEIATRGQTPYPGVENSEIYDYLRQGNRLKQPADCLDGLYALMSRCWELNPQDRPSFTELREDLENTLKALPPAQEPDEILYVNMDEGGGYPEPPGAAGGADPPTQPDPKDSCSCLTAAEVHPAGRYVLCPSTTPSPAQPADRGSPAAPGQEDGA
Chain of Tyrosine-protein kinase Blk (Homo sapiens) (P51451 2-505 limits assumed): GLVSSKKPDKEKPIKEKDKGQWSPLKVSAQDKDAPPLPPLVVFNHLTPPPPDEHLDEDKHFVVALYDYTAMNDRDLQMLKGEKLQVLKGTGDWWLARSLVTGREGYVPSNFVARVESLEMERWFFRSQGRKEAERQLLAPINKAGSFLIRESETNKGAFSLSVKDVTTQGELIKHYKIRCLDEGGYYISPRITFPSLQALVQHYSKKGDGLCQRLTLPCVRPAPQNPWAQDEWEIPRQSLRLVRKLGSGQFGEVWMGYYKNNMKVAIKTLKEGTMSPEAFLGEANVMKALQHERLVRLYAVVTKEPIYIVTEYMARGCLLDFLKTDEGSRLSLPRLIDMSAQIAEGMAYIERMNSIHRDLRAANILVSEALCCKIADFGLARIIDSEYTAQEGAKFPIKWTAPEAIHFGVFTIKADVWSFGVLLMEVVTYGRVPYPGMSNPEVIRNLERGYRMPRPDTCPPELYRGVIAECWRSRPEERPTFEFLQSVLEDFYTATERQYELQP

Broadly, the inhibition is the relative decrease from the control value, in per cent. Regarding `CCn1c(-c2nonc2N)nc2c(C#CCN)ncc(OCCCN)c21`, the inhibition in experiment [1] is 7.15%; in experiment [2], 0.22%; in [3], -2.12%; in experiment [4] it was -0.45%; in experiment [5], -3%; in experiment [6], -6.06%. Moreover, the inhibition in [7] is -3.37%; in experiment [8] it was 2.31%; in [9] it was 2.06%; in experiment [10], -0.42%; in experiment [11], 2.55%; in experiment [12], 3.32%. For the same molecule, the inhibition in experiment [13] was 3.8%; in [14], 2.15%; in [15] it was 8.32%; in [16], 2.24%; in [17], 5.46%; in experiment [18] it was -0.07%. The inhibition in experiment [19] is 9.43%; in experiment [20], -0.87%.

For the molecule `NC(=O)c1sc(-n2cnc3cc(C(F)(F)F)ccc32)cc1OCc1ccccc1Br`, the inhibition in [1] is 1.55%; in experiment [2], 1.67%; in experiment [3] it was 2.39%; in experiment [4] it was -0.71%; in experiment [5] it was 0.62%; in experiment [6] it was 2.49%. For the same molecule, the inhibition in [7] is 0.4%; in [8] it was 0.15%; in [9], -0.21%; in [10] it was -3.78%; in experiment [11], -1.04%; in experiment [12], 1.02%. Moreover, the inhibition is 1.34% in experiment [13]; 3.48% in experiment [14]; 6.56% in experiment [15]; -1.95% in [16]; 0.99% in [17]; 1.64% in [18]. Also, the inhibition is 1.19% in experiment [19] and 0.21% in experiment [20].

`CCn1c(-c2nonc2N)nc2c(C#CC(C)(C)O)ncc(OCC3CCNCC3)c21`: the inhibition was -2.43% in [1]; -1.83% in [2]; -1.39% in [3]; -4.33% in experiment [4]; 2.37% in [5]; 4.21% in experiment [6]. Moreover, the inhibition in experiment [7] was 4.11%; in experiment [8] it was -3.09%; in experiment [9] it was -3.54%; in experiment [10] it was 5.4%; in experiment [11], 3.99%; in experiment [12], -0.24%. In addition, the inhibition in experiment [13] was 1.71%; in experiment [14], -3.91%; in [15] it was -3.68%; in [16], 2.79%; in experiment [17], 6.24%; in experiment [18], 3.74%. Further, the inhibition turned out to be 2.43% in experiment [19] and 1.64% in experiment [20].

As to `Cc1cc(-c2ccco2)cc(C)c1/C=C/c1cncc(-c2nn[nH]n2)c1`, the inhibition worked out at 1.57% in [1]; 1.51% in experiment [2]; 9% in [3]; 0.7% in experiment [4]; 2.83% in [5]; 0.11% in experiment [6]. The inhibition was 3.58% in experiment [7]; 0.68% in [8]; 1.5% in [9]; 0.88% in [10]; 3.48% in experiment [11]; -0.16% in [12]. In addition, the inhibition in [13] is 0.34%; in experiment [14], 3.32%; in experiment [15], 6.27%; in experiment [16], 0.25%; in experiment [17], 0.27%; in experiment [18] it was -0.29%. In addition, the inhibition in [19] was 2.11%; in [20] it was 1.06%.

For `COc1cccc(-n2ncc3c(N/N=C/c4ccncc4)ncnc32)c1`, the inhibition was 6.36% in [1]; 13.3% in experiment [2]; 63.6% in experiment [3]; 12.2% in experiment [4]; 46.6% in experiment [5]; 6.09% in experiment [6]. Moreover, the inhibition in experiment [7] is 23.1%; in experiment [8], -0.08%; in experiment [9], 2.16%; in experiment [10], 5.5%; in experiment [11], 16.8%; in experiment [12], 2.12%. Further, the inhibition is 9.37% in experiment [13]; 3.52% in experiment [14]; 28.8% in experiment [15]; 20.7% in experiment [16]; 73.3% in experiment [17]; 7.71% in experiment [18]. The inhibition in experiment [19] was 35.5%; in experiment [20], 2.99%.

As for `COc1cc(C=NNc2ncnc3c2cnn3Cc2ccccc2)ccc1O`, the inhibition in [1] was 6.34%; in [2], 0.65%; in experiment [3], 23.8%; in experiment [4], 2.02%; in [5], 16.9%; in experiment [6], -4.22%. Moreover, the inhibition in experiment [7] was -0.85%; in [8] it was -1.51%; in [9], -0.27%; in experiment [10] it was -6.66%; in [11] it was 2.56%; in [12], -0.76%. The inhibition turned out to be 5.7% in [13]; 22.5% in experiment [14]; 66.8% in experiment [15]; 64.3% in [16]; 75.5% in [17]; 23.4% in [18]. Further, the inhibition is 30.6% in [19] and -3.01% in [20].

For `NS(=O)(=O)c1ccc(N/C=C2\C(=O)Nc3ccc4ncsc4c32)cc1`, the inhibition in [1] was 24.7%; in experiment [2], 5.86%; in [3] it was 36.7%; in experiment [4], 3.85%; in experiment [5] it was 6.44%; in [6], 2.1%. The inhibition in [7] is 4.82%; in experiment [8], -2.5%; in [9], 0.29%; in experiment [10], 1.61%; in experiment [11], 3.86%; in [12], 1.19%. For the same molecule, the inhibition in experiment [13] came to 3.5%; in experiment [14], 2.49%; in experiment [15] it was 5.22%; in experiment [16], 4.28%; in [17] it was 5.3%; in [18], 2.44%. In addition, the inhibition in [19] came to 3.42%; in experiment [20], 0.93%.
